The panel holds about 79,000 compounds, 15% with a hit somewhere; the sample as a whole holds those more often. Unmarked numbers belong to inactive results. Activity calls are given as the source filed them. No stated cut-off is given here; in the data, active means growth inhibition above about 70%; inactive means the rest.
Tests used:
[1] = NCI Yeast Anticancer Drug Screen. Data for the rad52 strain (AID 147);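 further: 0% = growth of vehicle-treated control cultures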; conditions: S. cerevisiae rad52 mutant growth inhibition, hits give high values
In short: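 Compounds are applied to a genetically defined yeast strain lacking normal DNA damage repair, and inhibition of growth is expressed relative to cultures given vehicle only.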

[2] = NCI Yeast Anticancer Drug Screen. Data for the wt1 strain (AID 149);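 further: 0% = growth of vehicle-treated wt1 cultures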; conditions: S. cerevisiae wt1 strain (SPY 50644) growth inhibition, hits give high values
In short: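 wt1 strain grown with compound or vehicle; inhibition taken from the growth difference.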

[3] = NCI Yeast Anticancer Drug Screen. Data for the rad50EPP+ strain (AID 151);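 further: 0% = growth of vehicle-treated control cultures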; conditions: S. cerevisiae rad50 mutant strain, hits give high values
In short: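 Compounds were applied to the rad50EPP+ yeast strain, which bears a defined DNA repair alteration, and growth inhibition was determined relative to vehicle-treated cultures.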

[4] = NCI Yeast Anticancer Drug Screen. Data for the rad50 strain (AID 155);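 further: 0% = growth of vehicle-only cultures of the same strain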; conditions: S. cerevisiae rad50 strain growth inhibition, hits give high values
In short: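 DNA repair mutant yeast, compound exposure, growth read-out; inhibition is taken relative to vehicle.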

[5] = NCI Yeast Anticancer Drug Screen. Data for the mec2-1 strain (AID 157); conditions: S. cerevisiae mec2-1 strain, hits give high values
In short: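 Strain: mec2-1 (DNA repair/cell cycle alteration). Compound exposure, then growth measured; inhibition expressed relative to vehicle.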

[6] = NCI Yeast Anticancer Drug Screen. Data for the rad14 strain (AID 159);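 further: 0% = growth of vehicle-treated control cultures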; conditions: S. cerevisiae rad14 strain growth inhibition, hits give high values
In short: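 DNA repair-defective yeast, compound-exposed; % growth inhibition derived by comparison with vehicle-treated controls.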

[7] = NCI Yeast Anticancer Drug Screen. Data for the sgs1 mgt1 strain (AID 161);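 further: 0% = growth of cultures given vehicle only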; conditions: S. cerevisiae sgs1 mgt1 strain, hits give high values
In short: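 Inhibition of yeast growth, normalised to vehicle-treated controls, is reported for a strain bearing genetic alterations in DNA damage repair.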

[8] = NCI Yeast Anticancer Drug Screen. Data for the CLN2oe strain (AID 163);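 further: 0% = growth of vehicle-only control cultures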; conditions: S. cerevisiae CLN2oe strain, hits give high values
In short: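 Growth of a genetically modified yeast strain is measured after compound exposure and compared with cultures given vehicle alone.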

[9] = NCI Yeast Anticancer Drug Screen. Data for the cln2 rad14 strain (AID 165);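 further: 0% = growth equal to vehicle treated cultures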; conditions: S. cerevisiae cln2 rad14 strain, hits give high values
In short: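 Compounds are applied to the cln2 rad14 yeast strain, and growth is then compared with that of vehicle-treated cultures to give inhibition.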

[10] = NCI Yeast Anticancer Drug Screen. Data for the bub3 strain (AID 167); conditions: S. cerevisiae bub3 mutant strain, hits give high values
In short: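 In this screen, a yeast mutant lacking normal mitotic checkpoint function is challenged with compound. Relative growth versus vehicle gives the inhibition value.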

[11] = NCI Yeast Anticancer Drug Screen. Data for the wt2 strain (AID 169);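 further: 0% = growth of vehicle-treated yeast cultures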; conditions: S. cerevisiae wt2 strain growth inhibition, hits give high values
In short: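 This strain belongs to a panel of yeast strains with defined genetic alterations in DNA damage repair or cell cycle control. Compounds are applied, and growth inhibition is measured against vehicle-treated cultures.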

[12] = NCI Yeast Anticancer Drug Screen. Data for the mlh1 strain (AID 171);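 further: 0% = growth of vehicle-treated control cultures of the same strain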; conditions: S. cerevisiae mlh1 strain growth inhibition, hits give high values
In short: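 Growth of the mutant yeast strain after compound exposure, expressed as inhibition relative to vehicle-only controls.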

[13] = NCI Yeast Anticancer Drug Screen. Data for the sgs1 strain (AID 173);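 further: 0% = growth of vehicle-only control cultures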; conditions: S. cerevisiae sgs1 mutant, hits give high values
In short: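 Growth of a yeast strain bearing a defined genetic alteration is measured after compound treatment. Inhibition is expressed relative to vehicle-only controls.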

[14] = NCI Yeast Anticancer Drug Screen. Data for the mlh1 rad18 strain (AID 175); conditions: S. cerevisiae mlh1 rad18 strain growth inhibition, hits give high values
In short: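 Read-out is yeast growth inhibition, calculated against vehicle-only controls. The compound was applied to a strain engineered with DNA damage repair alterations.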

[15] = NCI Yeast Anticancer Drug Screen. Data for the rad18 strain (AID 177); conditions: S. cerevisiae rad18 mutant growth inhibition, hits give high values
In short: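 Growth of the mutant yeast strain after compound exposure, normalised to vehicle-only cultures.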

[16] = at 5.0 µM (retest, dose inferred, filed as 0.5)
[17] = at 50.0 µM (retest, dose inferred, filed as 5.0)

c1ccc2c(c1)c1ncccc1c1nccnc21
growth inhibition ([1]; at 1.2 µM): 2% | growth inhibition ([1]; at 3.7 µM): 8% | growth inhibition ([1]; at 11.0 µM): 26% | growth inhibition ([1]; at 33.0 µM): 48% | growth inhibition ([1]; at 100.0 µM): 72% (active) | growth inhibition ([2]; at 1.2 µM): -2% | growth inhibition ([2]; at 3.7 µM): 4% | growth inhibition ([2]; at 11.0 µM): 11% | growth inhibition ([2]; at 33.0 µM): 12% | growth inhibition ([2]; at 100.0 µM): 19% | growth inhibition ([3]; at 1.2 µM): 15% | growth inhibition ([3]; at 3.7 µM): 33% | growth inhibition ([3]; at 11.0 µM): 43% | growth inhibition ([3]; at 33.0 µM): 69% | growth inhibition ([3]; at 100.0 µM): 63% | growth inhibition ([4]; at 1.2 µM): -4% | growth inhibition ([4]; at 3.7 µM): 9% | growth inhibition [4, 16]: -46% | growth inhibition ([4]; at 11.0 µM): 34% | growth inhibition ([4]; at 33.0 µM): 55% | growth inhibition [4, 17]: 53% | growth inhibition ([4]; at 50.0 µM): 76.8% (active) | growth inhibition ([4]; at 100.0 µM): 71% (active) | growth inhibition ([5]; at 1.2 µM): 1% | growth inhibition ([5]; at 3.7 µM): 0% | growth inhibition [5, 16]: -47% | growth inhibition ([5]; at 11.0 µM): 0% | growth inhibition ([5]; at 33.0 µM): 2% | growth inhibition [5, 17]: -53% | growth inhibition ([5]; at 50.0 µM): 14.7% | growth inhibition ([5]; at 100.0 µM): 4% | growth inhibition ([6]; at 1.2 µM): 3% | growth inhibition ([6]; at 3.7 µM): 3% | growth inhibition ([6]; at 11.0 µM): 23% | growth inhibition ([6]; at 33.0 µM): 16% | growth inhibition ([6]; at 100.0 µM): 11% | growth inhibition [7, 16]: -60% | growth inhibition [7, 17]: -53% | growth inhibition ([7]; at 50.0 µM): 0% | growth inhibition ([8]; at 1.2 µM): 0% | growth inhibition ([8]; at 3.7 µM): -5% | growth inhibition ([8]; at 11.0 µM): -10% | growth inhibition ([8]; at 33.0 µM): -8% | growth inhibition ([8]; at 100.0 µM): -7% | growth inhibition [9, 16]: -60% | growth inhibition [9, 17]: -59% | growth inhibition ([9]; at 50.0 µM): -40.5% | growth inhibition ([10]; at 1.2 µM): 4% | growth inhibition ([10]; at 3.7 µM): -2% | growth inhibition [10, 16]: -58% | growth inhibition ([10]; at 11.0 µM): -1% | growth inhibition ([10]; at 33.0 µM): -5% | growth inhibition [10, 17]: -60% | growth inhibition ([10]; at 50.0 µM): -0.35% | growth inhibition ([10]; at 100.0 µM): -7% | growth inhibition ([11]; at 1.2 µM): 9% | growth inhibition ([11]; at 3.7 µM): 14% | growth inhibition ([11]; at 11.0 µM): 16% | growth inhibition ([11]; at 33.0 µM): 19% | growth inhibition ([11]; at 100.0 µM): 22% | growth inhibition ([12]; at 1.2 µM): -10% | growth inhibition ([12]; at 3.7 µM): -4% | growth inhibition ([12]; at 11.0 µM): -2% | growth inhibition ([12]; at 33.0 µM): 2% | growth inhibition ([12]; at 100.0 µM): 17% | growth inhibition ([13]; at 1.2 µM): -12% | growth inhibition ([13]; at 3.7 µM): -14% | growth inhibition ([13]; at 11.0 µM): -2% | growth inhibition ([13]; at 33.0 µM): 3% | growth inhibition ([13]; at 100.0 µM): 21% | growth inhibition [14, 16]: -97% | growth inhibition [14, 17]: -73% | growth inhibition ([14]; at 50.0 µM): 33.9% | growth inhibition ([15]; at 1.2 µM): -10% | growth inhibition ([15]; at 3.7 µM): -1% | growth inhibition ([15]; at 11.0 µM): -2% | growth inhibition ([15]; at 33.0 µM): -1% | growth inhibition ([15]; at 100.0 µM): 13%
